The campaign covered roughly 190,000 compounds. About 3,500 (1.8%) were called active. What follows is part of a selection rich in actives, with near analogues and random picks from the rest. A number with no mark means an inactive call.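 The calls were made as follows: active = inhibition above a set limit, 3 SD over mean compound inhibition (cut at about 8.4% in these data); inactive = the rest.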
Assay: RAM signaling blockers in budding yeast – dse1pr::URA3 reporter, 5-FOA selection, primary screen (AID 868);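 also: 0% = DMSO-only wells with no growth and 100% = 10 µM 1-NA-PP1 full growth; inhibition rescues growth on 5-FOA so higher OD means more RAM inhibition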
Details: S. cerevisiae dse1pr::URA3 reporter, 5-FOA growth OD615, 2 d; at 50 µM; stronger effect = higher value; analog-sensitive cbk1-as2 kinase mutant strain

| Structure (SMILES) | inhibition |
| --- | --- |
| Cc1nn(-c2ccccc2)c(C)c1/C=N/NC(=O)CSc1nc2ccccc2c(=O)n1-c1ccccc1 | 2.56% |
| Cc1ccc2nc(COc3ccc(N(C)S(=O)(=O)c4ccccc4)cc3)cc(=O)n2c1 | 2.17% |
| COc1ccccc1Oc1ccc(S(=O)(=O)Nc2cccnc2)cc1 | -0.91% |
| CCN(CC)S(=O)(=O)c1ccc2[nH]cc(C(=O)NCCc3ccccc3)c(=O)c2c1 | 6.86% |
| CCCC1NC(=S)NC(C)=C1C(C)=O (stereo unspecified) | 1.13% |
| COc1ccc([N+](=O)[O-])cc1NC(=O)c1ccc(N(Cc2ccccc2C)S(C)(=O)=O)cc1 | 4.39% |
| Cc1noc(NS(=O)(=O)c2ccc(NC(=O)C34CCC(CC3)C4)cc2)c1C | 2.19% |
| CC(=O)NC1C(OCc2ccccc2)OC(COC(C)=O)C(OC(C)=O)C1OC(C)=O (stereo unspecified) | 1.66% |
| CCSc1nc(C)nc2c1oc1ccccc12 | 3.79% |
| N/C(Cc1ccc([N+](=O)[O-])cc1)=N\OC(=O)COc1ccc2ccccc2c1 | 12% (active) |
| CCO/N=C(/C)c1c(O)cc(-c2ccccc2)n(-c2ccccc2)c1=O | 4.11% |
| C/C(N)=C(/C#N)C(=O)COC(=O)CNS(=O)(=O)c1ccc(C)cc1 | -0.96% |
| Cc1ccccc1Nc1nc(N)nc(CSc2ccccc2)n1 | -0.26% |
| Cc1cccc(N2C(=O)c3cccnc3C2=O)c1 | 0.23% |
| COC(=O)Nc1sc2nc(C)cc(C)c2c1-n1cccc1 | 0.22% |
| Cc1ccc(CN2CCN(Cc3cn(C)nc3-c3ccccc3)CC2CCO)o1 (stereo unspecified) | 0.52% |
| O=C(CCC(=O)OCc1cccc(C(=O)Oc2ccccc2)c1)Nc1cccc2ccccc12 | 15.2% (active) |
| Cc1cccc(CSc2nnc(C)c(=O)n2N)c1 | 0.13% |
| O=C1CCC(CCC(=O)N2CCCC(C(=O)c3ccc(Cl)cc3)C2)=NN1 (stereo unspecified) | 2.49% |
| CCOCCCNCc1cc(Br)ccc1OCC | 1.92% |
| Cc1ccsc1C1C(C#N)=C(N)OC2=C1C(=O)CC(C)C2 (stereo unspecified) | 2.12% |

| Structure (SMILES) | inhibition |
| --- | --- |
| COc1ccc(C(=O)CN(C(=O)c2ccc(Cl)cc2)N2C(=O)c3ccccc3C2=O)cc1 | 4.27% |
| COc1ccc(NC(=O)C2CCCN(S(=O)(=O)c3cccc4cccnc34)C2)cc1 (stereo unspecified) | 9.02% (active) |
| Cc1cc(C)c(C2C3=C(Nc4c2c(C)nn4-c2ccccn2)c2ccccc2C3=O)c(C)c1 (stereo unspecified) | 9.18% (active) |
| CCOC(=O)C1(CC2CCCCO2)CCN(Cc2nc(-c3cccs3)oc2C)CC1 (stereo unspecified) | 0.26% |
| CC1=C/C(=N\S(=O)(=O)c2ccccc2)C(C(C)C)=CC1=O | 3.57% |
| CCOc1ccccc1/C=N/NC(=O)CNC(=O)COc1ccccc1 | 1.01% |
| c1ccc(-c2csc(N3CCc4ccccc4C3)n2)cc1 | 12% (active) |
| Cc1ccc2[nH]cc(CCNC(=O)c3ccc([N+](=O)[O-])cc3)c2c1 | -1.27% |
| Cc1ccc(NC(=O)C(=O)NCc2ccco2)c(C)c1 | 4.33% |
| CN1CCN(C(=O)CCc2ncc(C(F)(F)F)cc2Cl)CC1 | -0.55% |
| CC(C)Nc1nnc(SCC(=O)/C=C2\N(C)c3ccccc3C2(C)C)s1 | 10.6% (active) |
| CCC(C)(C)c1ccc(Oc2ccc(NC(=O)COC(=O)C3=COCCO3)cc2)cc1 | 12.6% (active) |
| C=CCn1c(N)c(S(=O)(=O)c2cccs2)c2nc3ccccc3nc21 | 1.69% |
| CC(C)(C)[C@H]1C=C(C(=O)NCc2ccccc2)O[C@@H](OCc2ccc(CO)cc2)C1 | 3.51% |
| CN(C)CCCO/N=C(\c1ccccc1)c1ccncc1 | 1.14% |
| O=C(CNC(=O)c1cc2c(s1)CCC2)Nc1ccccc1Br | 1.93% |
| O=C(Nc1ccnc(-c2ccncc2)n1)c1cccs1 | -0.85% |
| O=C(OCc1ccc(Br)cc1)c1cccc(-c2nnc(-c3ccccc3)o2)c1 | 12% (active) |
| CCCCNC(=O)CSc1nc2ccc(NC(=O)CSc3nnc(N)s3)cc2s1 | 2.71% |
| CC(C(=O)NC1CCCC1)N(c1ccc(Oc2ccccc2)cc1)S(C)(=O)=O (stereo unspecified) | -0.13% |
| CC(C)CCN1C(=O)c2ccc(C(=O)Nc3cccc(S(N)(=O)=O)c3)cc2C1=O | 9.03% (active) |

| Structure (SMILES) | inhibition |
| --- | --- |
| O=C(/C=C/c1ccc2c(c1)OCO2)NCc1cn2cc(Cl)ccc2n1 | 3.64% |
| CCOC(=O)/C(C#N)=C/c1ccc(N2CCN(Cc3ccccc3)CC2)cc1 | -1.52% |
| CSc1nc2ccc(NC(=O)c3c(F)cccc3F)cc2s1 | 4.89% |
| Cc1cc2[nH]ncc2cc1NC(=S)NC(=O)c1ccccc1 | 3.3% |
| Cc1ccc(CN2CCN(Cc3ccc4ncccc4c3)CC2CCO)cc1 (stereo unspecified) | 0.13% |
| O=C(O)c1ccc(NC(=O)c2cn(-c3ccccc3)nc2-c2ccc(Cl)cc2)cc1 | 6.63% |
| O=C1Oc2ccccc2C(=O)/C1=C/c1ccccc1O | 0.25% |
| COc1cccc(CNn2cn[nH]c2=S)c1OCc1ccccc1 | 1.01% |
| CC(=O)c1c(Nc2ccccc2)sc(C(=O)c2ccccc2)c1C | 13.4% (active) |
| CN(C)S(=O)(=O)c1ccc(NC(=O)COC(=O)c2n[nH]c3ccccc23)cc1 | 5.03% |
| Cc1ccc(C2C3=C(Nc4[nH]n(-c5ccccc5)c(=O)c42)c2ccccc2C3=O)cc1 (stereo unspecified) | 4.88% |
| O=c1c([N+](=O)[O-])cccn1Cc1ccc(F)cc1Cl | -0.54% |
| COc1ccc(/C=C2/SC(=O)N(CCCCCC(=O)Nc3ccccc3C(=O)O)C2=S)cc1 | 9.16% (active) |
| COc1cc(N2CCCC2)c(OC)cc1/C=C(/C#N)c1cccc(Br)c1 | 8.59% (active) |
| CCNC(=O)NC(=O)C(C)OC(=O)C1CCN(S(=O)(=O)c2ccccc2F)CC1 (stereo unspecified) | -0.96% |
| Fc1ccc(CSc2nnc(-c3cc4c(s3)-c3ccccc3CC4)o2)cc1 | 22.2% (active) |
| O=C(CCS(=O)(=O)Cc1ccccc1)Nc1ccc2c(c1)OCCO2 | 3.16% |
| CCOc1ccc(/C=N/OCC(=O)NCc2cccs2)cc1 | 0.76% |
| COc1ccc(C(=O)/C=C/Nc2ccccn2)cc1 | 2.71% |

— PubChem BioAssay AID868 (SRMLSC, 2007)
